Screening data from PubChem.
Shown are actives, neighbours in structure and some others; about 6% of the full set was active somewhere.
D1 potentiator: Potentiators of Human D1 Dopamine Receptor: qHTS; D(1A) dopamine receptor (Homo sapiens), P21728; HEK293 TREx D1 cells, calcium flux, dopamine EC20 potentiation; potentiation, % at 10 µM; 360,000 compounds, 0.036% hits; in the data active means potentiation above about 30%; further: 0% is about no effect
Target sequence (P21728 whole entry, looked up): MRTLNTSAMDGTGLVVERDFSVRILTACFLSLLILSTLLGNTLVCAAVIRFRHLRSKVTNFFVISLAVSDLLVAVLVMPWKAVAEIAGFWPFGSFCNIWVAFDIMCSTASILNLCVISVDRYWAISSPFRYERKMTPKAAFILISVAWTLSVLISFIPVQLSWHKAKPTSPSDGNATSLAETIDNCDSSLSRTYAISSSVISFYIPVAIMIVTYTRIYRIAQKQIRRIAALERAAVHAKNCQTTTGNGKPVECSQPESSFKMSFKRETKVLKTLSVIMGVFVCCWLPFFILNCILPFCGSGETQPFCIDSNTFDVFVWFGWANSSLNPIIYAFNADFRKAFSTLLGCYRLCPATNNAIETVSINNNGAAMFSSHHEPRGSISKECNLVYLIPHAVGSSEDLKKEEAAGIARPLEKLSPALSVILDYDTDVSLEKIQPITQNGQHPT
DRD3 antagonist: qHTS of D3 Dopamine Receptor Antagonist: qHTS; D(3) dopamine receptor (Homo sapiens), P35462; D3R cells, DiscoveRx beta-arrestin luminescence, antagonist mode; hits give low values; max response, negative = inhibition, %; 360,000 compounds, 2.5% hits; AID 652054, 2013; in the data active means max response below about -50%; inconclusive means no clear call, values can overlap the other calls; further: on the % scale 0 is the no-effect control and ±100 the full control effect
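Cells expressing the human receptor were seeded at 1500 cells/well, incubated overnight at 37 degrees C in 5% CO2, then exposed to library compounds with dopamine controls for 90 minutes at 37 degrees C before luminescent detection.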
D3 ag: qHTS of D3 Dopamine Receptor Agonist: qHTS. AID 652048, 2013. D3R DiscoveRx beta-arrestin cells, luminescence, 90 min. D(3) dopamine receptor (Homo sapiens), P35462. max activation, %. 410,000 compounds, 0.58% hits; in the data active means max activation above about 30%; further: 0% is about no effect
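Agonist mode: compounds and dopamine controls were applied to plated cells for 90 min at 37 degrees C after an overnight attachment at 1500 cells/well. Luminescent read-out followed 30 - 60 minutes at room temperature with DiscoveRx detection reagent.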
D1 agonist: Allosteric Agonists of the Human D1 Dopamine Receptor: qHTS | D(1A) dopamine receptor (Homo sapiens), P21728 | HEK293 T-REx D1 cells, calcium flux, agonist mode | activation, % at 2 µM | 360,000 compounds, 1% hits | AID 504660, 2011; in the data active means activation above about 30%; further: 0% is about no effect
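Agonism was scored from calcium flux recorded over 180 s (1 read/s) after pintool compound addition, following a 10-cycle baseline. Cells were inducible force-coupled HEK293 TREx D1, plated overnight at 30 C and loaded with no-wash calcium dye.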
D1 antag: Antagonist of Human D 1 Dopamine Receptor: qHTS; HEK293 TREx D1 cells, calcium flux, dopamine EC80; hits give low values; 360,000 compounds, 3.2% hits; activity change, negative = inhibition, % at 10 µM; D(1A) dopamine receptor (Homo sapiens), P21728; in the data active means activity change below about -30%; further: on the % scale 0 is the no-effect control and ±100 the full control effect
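Inducible Hek293 Trex D1 cells (tetracycline, overnight, 30 C). Calcium dye 30–90 min RT. Antagonist mode: EC80 dopamine added after 180 s compound read.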
An asterisk follows results filed as active; ? = inconclusive; . = no result given; ! = repeats disagree.

SMILES	D1 potentiator	DRD3 antagonist	D3 ag	D1 agonist	D1 antag
COc1ccc(OCCn2c(=N)n(CCO)c3ccccc32)cc1	-3.9	-3.2	-1.4	3.9	12.3
COc1ccc([C@H]2CC(=O)C=C(c3ccc(-c4ccccc4)cc3)C2)cc1OC	3.4	0.0	-1.1	2.1	10.3
COc1cc(-c2noc(C)c2-c2ccc(N(C)C)nc2)cc(OC)c1OC	0.4	-13.5	-5.5	88.9*	-59.0*
Cc1nc2ccccc2n1CCOc1ccc([N+](=O)[O-])cc1	-9.6	2.6	-5.0	2.4	-39.6*
COCCNc1nc(Oc2cccc3ccccc23)c2sccc2n1	.	-5.2	54.0*	.	.
COC(=O)c1ccc(C(=O)Nc2ccc(C(C)C)cc2N)cc1	2.8	5.2	3.4	-2.3	-40.4*
COc1cc(-c2cc(C(=O)Nc3ccc(C)c(S(=O)(=O)N4CCOCC4)c3)c3ccccc3n2)cc(OC)c1OC	.	50.7	33.4*	.	.
O=[N+]([O-])c1ccccc1C1Nc2cccc3cccc(c23)N1	-2.5	-104.0*	-20.3	-0.6	10.0
O=C(OCCN1CCN(c2ncc(C(F)(F)F)cc2Cl)CC1)c1ccc(Cl)cc1	0.8	-83.1*	-11.5	4.6	15.6
Cc1ccc(NCc2cccn2-c2nnc(N3CCCCCC3)s2)cc1	8.9	.	5.5	0.9	9.6
C=CCOC(=O)C1=C(C)NC(SCC(N)=O)=C(C#N)C1c1cccs1 (centres undefined)	-3.8	-10.2	-6.9	-1.1	-45.3*
CNc1cccccc1=S	0.7	?	5.2	-0.2	-56.3*
CCOc1ccccc1NC(=O)CCc1c(C)nc2cc(-c3ccccc3)nn2c1C	-1.5	.	5.9	3.7	13.4
Cc1ccc(-n2ncc3c(Nc4ccc5c(c4)OCCO5)ncnc32)cc1C	-1.7	.	48.1*	-0.2	-13.4
COc1ccc(-c2cn3cccnc3n2)cc1NC(=O)Cc1ccccc1	2.8	.	-4.4	2.0	18.2
CCN=c1scc(-c2cccs2)n1/N=C/c1cc(OC)ccc1O	-0.4	8.0	10.0	1.1	-3.4
CCOC(=O)C(C)n1cnc2c(cnn2-c2ccc(Cl)cc2)c1=O (centres undefined)	-5.5	-18.1	5.0	8.6	-9.3
CC1CCN(c2ccc3c(c2)S(=O)(=O)c2cccc(C(=O)NCc4cccc(F)c4)c2C3=O)CC1	-3.9	100.5	106.4*	188.0*	13.0
Cc1oc(-c2ccccc2Cl)nc1CSc1nc2c(c(=O)[nH]1)CCC2	0.7	184.0	56.5*	-3.2	-15.2
C=CCC1C=CCC(CC=C)N1C(=O)c1ccccc1[N+](=O)[O-] (centres undefined)	-1.4	16.6	2.3	2.4	-2.7
Clc1cc(Br)ccc1OCCCNCc1ccccc1	-6.2	-88.1*	-10.7	55.3*	6.1
CCc1ccc(Sc2cc(C(=O)NCc3cccc(OC)c3)c3ccccc3n2)cc1	-2.5	.	1.2	13.5	-31.9*
CCOC(=O)c1cc(NC(=O)c2ccccc2)c(=O)n2c1oc1ccc(Cl)cc12	-3.5	.	0.7	5.2	-4.0
CCN(C(=O)c1cc(S(=O)(=O)N2CCCCC2)c[nH]1)c1ccc(OC)cc1	-3.2	-7.1	1.9	0.4	-0.5
Clc1cccc(Nc2ncnc3c2cnn3-c2ccccc2)c1	-15.3	2.4	1.4	6.1	-55.2*
SMILES	D1 potentiator	DRD3 antagonist	D3 ag	D1 agonist	D1 antag
CC(=O)Nc1ccc(CNc2nc(NCC3CC3)nc3ccsc23)cc1	.	0.0	-11.0	.	.
CCOCC(=O)Nc1ccc(S(=O)(=O)N2CCC(c3nc4ccccc4[nH]3)CC2)cc1	-3.4	-1.1	7.8	9.7	5.2
COc1ccccc1CNS(=O)(=O)c1ccc2c(c1)NC(=O)CC(=O)N2	-3.2	.	4.9	1.6	-32.6*
Cc1cccc(Oc2ccc(NC(=O)CCC(=O)OCC(=O)c3ccc(Br)cc3)cc2)c1C	-2.5	.	-0.5	5.0	-12.7
CN1CCN(S(=O)(=O)c2cccc(C(=O)N(C)Cc3cccs3)c2)CC1	.	-0.3	-4.8	2.8	-46.5*
CCOc1ccc(NC(=O)NCCCN2CCN(c3ccc(F)cc3)CC2)cc1	-3.9	.	-18.3	14.0	-35.6*
Fc1ccc(CCN2CCN=C2Nc2ccccc2)cc1	-8.0	?	-46.6	34.6*	-14.8
COc1ccc(CNC(=O)c2cc(C)nc3ccccc23)cc1OC	-6.5	-2.2	8.3	1.9	-12.9
O=C(NC(=O)c1ccccc1O)c1ccc(C(F)(F)F)cc1	-5.4	-9.9	1.9	37.3*	-26.9
CC(C)CNC(=O)C1(C)CCCN1C(=O)c1ccncc1 (centres undefined)	.	4.0	88.6*	.	.
CCN(CC)CCN1c2ccccc2Sc2ccccc21	-4.0	?	-31.2	5.7	3.4
O=C1NC2(CCCCCC2)C(=O)N1Cc1ccccc1F	1.6	-0.1	-2.2	2.7	-32.5*
CC(C)(C)c1ccc(C2SCC(=O)N2c2cccc(C(=O)O)c2)cc1 (centres undefined)	-6.8	4.2	1.0	2.5	-33.4*
COc1ccc(OC)c(CN2CCN(c3ccccc3OC)CC2)c1	-12.7	-91.9*	-54.7	4.2	-29.9
O=C(NCc1ccc(Cl)cc1)C(=O)c1cn(CC(=O)N2CCOCC2)c2ccccc12	-7.0	-23.0	-1.9	-0.4	-1.8
O=C(O)CC/C(=N\Nc1ccc(S(=O)(=O)N2CCOCC2)cc1[N+](=O)[O-])c1cccs1	-4.0	-62.5*	-10.0	2.4	-8.4
O=C(c1ccc(-c2ccccc2)cc1)C1CCCN(C(=O)Cn2cncn2)C1 (centres undefined)	-0.2	10.2	-11.6	3.9	7.7
CCOC(=O)C(=CNc1cc(C)ccc1C)C(=O)OCC	7.8	113.4	19.4	2.5	12.5
COc1cc(CN2CCN(C(O)(c3ccccc3)c3ccccc3)CC2)cc(OC)c1OC	-12.8	-71.6*	-23.3	9.2	-66.7*
O=c1[nH]c(SCc2ccccc2F)nc2ccccc12	-4.0	1.8	-0.3	-0.2	-7.8
COc1ccc(-c2nc(-c3ccccc3)nc(N3CCN(C)CC3)c2C#N)cc1	.	-85.3*	-11.7	.	.
Cc1cc(C(=O)NCCN2CCN(c3cccc(Cl)c3)CC2)n(-c2ccccc2)n1	-0.9	?	-3.1	3.4	-20.8
CC(C(=O)O)c1ccc2c(c1)CC(=O)c1ccccc1S2 (centres undefined)	.	.	-13.1	.	.
